From PubChem
D2 PAM-1: Beta-Arrestin HTS for Positive Allosteric Modulators of the Human D2 Dopamine Receptor: Potentiators; D(2) dopamine receptor (Homo sapiens), P14416; AID 624464, 2012; potentiation, % (no concentration beside the values); actives 0.23% (n = 360,000); DiscoveRx D2 beta-arrestin cells, luminescence, 90 min; 100% = 57 uM dopamine signal; in the data active = potentiation above about 50%; inconclusive = mostly about 30% to 49%
Target sequence (P14416 whole entry, looked up): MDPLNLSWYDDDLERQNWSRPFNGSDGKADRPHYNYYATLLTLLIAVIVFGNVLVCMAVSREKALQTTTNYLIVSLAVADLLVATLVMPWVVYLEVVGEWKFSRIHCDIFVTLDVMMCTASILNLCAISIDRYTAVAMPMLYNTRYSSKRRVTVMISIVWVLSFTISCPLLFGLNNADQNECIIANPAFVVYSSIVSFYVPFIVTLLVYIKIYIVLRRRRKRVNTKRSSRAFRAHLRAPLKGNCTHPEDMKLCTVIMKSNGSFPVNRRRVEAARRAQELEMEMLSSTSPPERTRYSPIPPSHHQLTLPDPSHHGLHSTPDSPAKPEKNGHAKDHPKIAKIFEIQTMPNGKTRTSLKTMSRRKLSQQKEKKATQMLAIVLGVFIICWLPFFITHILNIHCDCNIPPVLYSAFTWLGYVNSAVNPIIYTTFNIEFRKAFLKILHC
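PathHunter D2 cells, attached overnight at 37 deg C, received compound in DMSO plus dopamine at EC20 (50 nM final) for 90 min at 37 deg C. Beta-arrestin recruitment was read as luminescence after 1 h with detection reagent at ambient temperature.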
D2 ag-1: HTS Assay for Allosteric Agonists of the Human D2 Dopamine Receptor: Primary Screen for Agonists; D(2) dopamine receptor (Homo sapiens), P14416; HEK293 T-REx D2 cells, calcium flux agonist mode; activation, % at 2 µM; actives 0.53% (n = 340,000);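 active = activation over 3 SD above normal in the single-dose calcium agonist read, cut at about 30% in these data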
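Agonism scored from kinetic calcium signal (1 read/sec, 180 s) following compound pin transfer, after a 10 s baseline. Cells: HEK293 Trex line expressing inducible D2 receptor coupled to calcium, dye-loaded after overnight culture at 30 C.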
D2 antagonist: HTS Assay for Allosteric Antagonists of the Human D2 Dopamine Receptor: Primary Screen for Antagonists | HEK293 TREx D2 cells, calcium flux, dopamine EC80 | D(2) dopamine receptor (Homo sapiens), P14416 | inhibition, % at 10 µM | actives 2% (n = 340,000); in the data active = inhibition above about 30%; inactive = below that, where a call was filed
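Calcium mobilization kinetics were recorded at 1 s intervals in tetracycline-induced HEK293 T-REx D2 cells, first for 180 s after compound addition and then 180 s after EC80 dopamine.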
D2 PAM-2: HTS Assay for Positive Allosteric Modulators of the Human D2 Dopamine Receptor: Primary Screen for Potentiators; HEK293 T-REx D2, calcium flux, EC20 dopamine potentiation; potentiation, % at 10 µM; actives 0.34% (n = 340,000);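 active = potentiation over 3 SD above the plate norm, cut at about 30% in these data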
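Potentiation of an EC20 dopamine calcium response is measured in a force-coupled, tetracycline-inducible Hek293 Trex D2 line. Compound-only kinetic reads over 180 s flag agonists before dopamine addition.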
D2 ag-2: Beta-Arrestin HTS for Positive Allosteric Modulators of the Human D2 Dopamine Receptor: Agonists; DiscoveRx PathHunter D2 beta-arrestin, luminescence, 90 min; 100% = 57 uM dopamine signal; activation, % (no concentration beside the values); actives 0.084% (n = 360,000); AID 624465, 2012; in the data active = activation above about 40%; inconclusive = between about 15% and that limit
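Agonist mode: compounds alone added to overnight-plated D2 PathHunter cells for 90 min at 37 C, with 57 uM final dopamine (EC100) defining full response. Beta-arrestin recruitment detected by chemiluminescent reagent, read after 1 h at ambient temperature.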
Large screens that a line does not name were inactive. Shown are actives, neighbours in structure and some others; about 2.4% of the full set was active somewhere.

O=C(Nc1nc2ccccc2[nH]1)c1ccc(OC(F)F)cc1	none
CCOc1ccc(CNS(=O)(=O)c2ccc3c(c2)CC(C)N3C(C)=O)cc1OC (configuration not stated)	none (no result: D2 PAM-1, D2 antagonist, D2 ag-2)
O=C(c1ccco1)[C@@H]1[C@@H]2C(=O)N(c3ccc(F)cc3)C(=O)[C@@H]2[C@H]2C=Cc3ccccc3N21	D2 antagonist 43
COc1cc(OC)cc(C(=O)OCC(=O)Nc2ccc3[nH]c(=O)[nH]c3c2)c1	D2 antagonist 36
Cc1ccc(OC(=O)c2snnc2C)cc1C	none (no result: D2 PAM-1, D2 antagonist, D2 ag-2)
CCOc1ccc(N(C)C(=O)c2oc(=O)c3ccccc3c2-c2ccccc2)cc1	none (no result: D2 PAM-1, D2 antagonist, D2 PAM-2, D2 ag-2)
O=C(NC(=O)N1CCCCCC1)c1ccc(Cl)cc1	D2 antagonist 32
COc1ccccc1/C=C/CN1CCN(Cc2ccc(C)o2)C(CCO)C1 (configuration not stated)	D2 antagonist 49
N#Cc1c(-c2ccc(F)cc2)noc1N	D2 PAM-1 96.1, D2 ag-2 inconclusive
CC(=O)c1cccc(NC(=O)c2ccc(NC(=O)CC3SC(N4CCCCC4)=NC3=O)cc2)c1 (configuration not stated)	none
COc1cccc(NC(=O)c2ccc3c(c2)CCCC3)c1	none
CN(C)S(=O)(=O)n1cnc([C@H]2c3c(ncn3Cc3ccccc3)C[C@H]3COC(=O)[C@@H]32)c1	none
CCOC(=O)CNC(=O)c1cn(CC(C)C)c(=O)c2cc(OC)c(OC)cc12	D2 antagonist 31
CC(C)(C)c1ccc(C2NC(=O)c3n[nH]c(-c4cccs4)c32)cc1 (configuration not stated)	none (no result: D2 PAM-1, D2 antagonist, D2 ag-2)
Cc1c(Cl)c([N+](=O)[O-])nn1CC(=O)NC1CCCCC1	none
Cc1sc2nc(SCc3nc(-c4ccccc4)no3)n(-c3ccccc3)c(=O)c2c1C	D2 PAM-2 33.7
CCCN1CCN(CCCNC(=O)Cn2c(-c3cccs3)cc3cc(Cl)ccc32)CC1	none (no result: D2 PAM-1, D2 antagonist, D2 ag-2)
COC(=O)NC(=S)Nc1ccc(Oc2ccc(Cl)cc2Cl)c(Cl)c1	D2 PAM-2 36.3 (no result: D2 ag-1, D2 antagonist)
COC(CNC(=O)c1cccc2c1C(=O)N(Cc1cccnc1)C2)OC	none
COc1cccc(NC(=O)CSc2nc3ccc(NC(=O)c4ccco4)cc3s2)c1	none (no result: D2 PAM-1, D2 antagonist, D2 ag-2)
CCC1CCCCN1C(=O)COc1ccccc1NC(C)=O (configuration not stated)	D2 PAM-2 32
CC(=O)N1C(C)(C)CC(=NOC(=O)c2ccccc2)CC1(C)C	none
COc1cccc(NC(=O)CN(C)C(=O)c2cccc(NS(=O)(=O)c3ccccc3)c2)c1	D2 antagonist 32
CNS(=O)(=O)c1ccc(C(C)(C)C)cc1	D2 antagonist 64.7
O=c1[nH]nc(C(F)(F)F)c2nnn(Cc3ccccc3Cl)c12	none
Cc1c(C(=O)O)sc2ncnc(N3CCCCC3C)c12 (configuration not stated)	D2 PAM-2 33
O=[N+]([O-])c1ccc(-c2ccc(C=Nc3cccc4ccccc34)o2)cc1	none
COc1cc(OC)cc(C(=O)Nc2ccc(S(=O)(=O)Nc3nc(C)cc(C)n3)cc2)c1	D2 antagonist 34
Cc1c(NC(=O)c2ccc(Br)o2)c(=O)n(-c2ccccc2)n1C	D2 PAM-2 31
O=C1N/C(=N\S(=O)(=O)Cc2ccccc2)S/C1=C/c1cc([N+](=O)[O-])ccc1O	D2 ag-1 59, D2 antagonist 31
COc1ccccc1N1CCN(C2CCCN(C(=O)c3ccoc3C)C2)CC1 (configuration not stated)	D2 antagonist 31
O=[N+]([O-])c1ccc(NC2CCN(Cc3ccccc3)CC2)c([N+](=O)[O-])c1	none
Cc1cc(NC(=O)COc2coc(CN3CCN(c4ccc(F)cc4)CC3)cc2=O)no1	none
Clc1ccc(OCCCN2CCc3ccccc3C2)c(Br)c1	D2 antagonist 64
O=C1Cc2cc(O)ccc2O1	none (no result: D2 ag-1, D2 antagonist, D2 PAM-2)
CCc1cc(OCCOCCN(C)C)ccc1Cl	none
CCCNC(=O)C1(C)CCN(C(=O)c2c(F)ccc(C)c2F)C1 (configuration not stated)	none (no result: D2 ag-1, D2 antagonist, D2 PAM-2)
COc1ccc(NC(=O)CSCC(=O)N(C)Cc2ccc3c(c2)OCCO3)cc1	D2 antagonist 35.1
OCC1(Cc2cccc(F)c2)CCN(Cc2ccc3cccc(F)c3n2)CC1	D2 antagonist 40
Cc1cccc(N2CCN(S(=O)(=O)c3ccc4c(c3)NC(=O)CO4)CC2)c1C	none
CCOC(=O)Cn1cnc2c(nnn2-c2ccc(F)cc2)c1=O	D2 antagonist 32
C=CCN1C(=O)/C(=C/c2ccc(OC(C)=O)c(OCC)c2[N+](=O)[O-])SC1=S	D2 antagonist 30
O=C(O)/C=C/c1ccc(-c2cccc(C(F)(F)F)c2)o1	D2 PAM-2 43
Cc1cc(C)c(NC(=O)CN2C(=O)NC(CCc3ccccc3)C2=O)c(C)c1 (configuration not stated)	D2 antagonist 32
Cc1ccccc1OCCSc1nc(C)c(Cc2ccccc2)c(=O)[nH]1	none (no result: D2 PAM-1, D2 antagonist, D2 ag-2)
O=C(OCc1c(F)cccc1Cl)c1cnc2ccccc2n1	none
COc1ccc(C(=O)/C=C/Nc2ccc([N+](=O)[O-])cc2C)c(OC)c1	none
COc1ccccc1N1CCN(CCCOc2ccc(F)cc2)CC1	D2 antagonist 89.3
Cc1c(NC(=O)CSc2ccccc2F)c(=O)n(-c2ccccc2)n1C	D2 PAM-2 46
CCOC(=O)c1cc(NC(=O)c2ccc(Cl)cc2)c(=O)n2c1oc1ccccc12	none (no result: D2 PAM-1, D2 antagonist, D2 ag-2)
Cc1cc(N2CCCC2)nc(N2C3CCC2CC(O)(c2ccc(F)cc2)C3)n1 (configuration not stated)	D2 antagonist 42 (no result: D2 PAM-1, D2 ag-2)
COc1ccc(OC)c(NC(=O)Cn2c(=O)cc(-c3ccccc3)c3c(C)nn(C)c32)c1	none (no result: D2 PAM-1, D2 antagonist, D2 ag-2)
CCOC(=O)C(NC(=O)c1ccc(OC)cc1)(Nc1cc(C)on1)C(F)(F)F (configuration not stated)	none
